Data: PubChem BioAssay
The source made the active and inactive calls. No stated cut-off is given here; in the data, active means inhibition above about 33%; inactive means the rest.

Assay: VP16 transactivation reporter inhibitors, counter-screen for LRH-1 inverse agonist project, cell-based, luminescence, high throughput (AID 651615)
Conditions: Gal4-VP16 luciferase reporter cells, at 3.6 µM, hits give high values

Question: With Cc1cc(OC(=O)c2ccco2)c2c3c(c(=O)oc2c1)CCCC3 as the compound, how does the inhibition read?
Answer: 20.2% (inactive)

Question: For CC12CCC(O)CC1CCC1C2CCC2(C)C(C3=CC(=O)OC3)C(O)CC12O (stereo not drawn), which inhibition is on record?
Answer: 41% (active)

Question: For CCOC(=O)[C@]12Cc3cc(Cl)ccc3[C@H]1N(C1CCCCC1)C(=O)c1cc(OC)ccc12, which inhibition is on record?
Answer: 87.7% (active)

Question: For N#CCCn1cc(C(=O)Nc2ccc([N+](=O)[O-])cc2)c(-c2ccccc2)n1, which inhibition is on record?
Answer: 15.5% (inactive)

Question: Which inhibition does the source give for CCN(CC)C(=O)COc1cc(C)cc2oc(=O)c3c(c12)CCCC3 here?
Answer: -18.9% (inactive)

Question: With C[C@@H]1O[C@@H](O[C@H]2C[C@@H](O)[C@]3(CO)[C@H]4[C@H](O)C[C@]5(C)[C@@H](C6COC(=O)C6)CC[C@]5(O)[C@@H]4CC[C@]3(O)C2)[C@H](O)[C@H](O)[C@H]1O (stereo partly drawn) as the compound, how does the inhibition read?
Answer: 66.4% (active)

Question: With CC(=O)O[C@H]1C[C@@H]2OC3C=C(C)CCC3(C)[C@@]1(C)[C@@]21CO1 (stereo partly drawn) as the compound, how does the inhibition read?
Answer: 96.8% (active)

Question: With Cc1cc(OCC(=O)OC(C)C)c2c3c(c(=O)oc2c1)CCCC3 as the compound, how does the inhibition read?
Answer: -9.99% (inactive)

Question: For COC1/C=C/C=C(\C)Cc2cc(O)c(Cl)c(c2)N(C)C(=O)CC(OC(=O)C(C)C)C2(C)OC2C(C)C2CC1(O)NC(=O)O2 (stereo not drawn), which inhibition is on record?
Answer: 32.6% (active)

Question: For CCOC(=O)[C@]12Cc3cc(Cl)ccc3[C@H]1N(C1CCCCC1)C(=O)c1ccccc12, which inhibition is on record?
Answer: 92.8% (active)

Question: With CC1CCN(C(=O)CCl)CC1 as the compound, how does the inhibition read?
Answer: -7.83% (inactive)

Question: With CC(=O)OC1CC(OC2C(O)CC(OC3C(O)CC(OC4CCC5(C)C(CCC6C5CCC5(C)C(C7=CC(=O)OC7)CCC65O)C4)OC3C)OC2C)OC(C)C1OC1OC(CO)C(O)C(O)C1O (stereo not drawn) as the compound, how does the inhibition read?
Answer: 92.5% (active)

Question: For O=c1[nH]c2ccccc2n1C1CCN(Cc2ccc(-c3[nH]c4cc5ncnc5cc4nc3-c3ccccc3)cc2)CC1, which inhibition is on record?
Answer: 25% (inactive)

Question: With COC(=O)C12CCc3c(ccc4cc(OC)ccc34)C1=CC(=O)C2 (stereo not drawn) as the compound, how does the inhibition read?
Answer: -1.27% (inactive)

Question: With CCOC(=O)[C@]12Cc3cc(C)ccc3[C@H]1N(C1CCCCC1)C(=O)c1ccccc12 as the compound, how does the inhibition read?
Answer: 88.4% (active)

Question: For c1ccc2c(c1)[IH]c1ccccc1-2, which inhibition is on record?
Answer: 72.8% (active)

Question: For Cc1ccccc1-n1c(/C=C/c2ccccn2)nc2ccccc2c1=O, which inhibition is on record?
Answer: 5.08% (inactive)

Question: With O=[N+]([O-])c1cc(F)c(N2CCCCCC2)cc1N1CCNCC1 as the compound, how does the inhibition read?
Answer: 9.46% (inactive)

Question: With CCOC(=O)[C@]12Cc3cc(Cl)ccc3[C@H]1N(CC(=O)OC)C(=O)c1ccccc12 as the compound, how does the inhibition read?
Answer: 81.1% (active)

Question: With CCOc1cc(C=O)ccc1O as the compound, how does the inhibition read?
Answer: -3.05% (inactive)

Question: For CCOC(=O)[C@]12Cc3cc(C)ccc3[C@H]1N(C1CCCCC1)C(=O)c1cc(OC)ccc12, which inhibition is on record?
Answer: 87.9% (active)

Question: With N#CCCn1cc(C(=O)Nc2ccccc2Cl)c(-c2ccc([N+](=O)[O-])cc2)n1 as the compound, how does the inhibition read?
Answer: -6.5% (inactive)

Question: Which inhibition does the source give for C=C1C(=O)O[C@@H]2C[C@@H](C)[C@@H]3C4OC4C(=O)[C@@]3(C)[C@@H](O)[C@H]12 (stereo partly drawn) here?
Answer: 82.8% (active)

Question: With COC(=O)C(C)Oc1cc(C)cc2oc(=O)c3c(c12)CCC3 (stereo not drawn) as the compound, how does the inhibition read?
Answer: -163% (inactive)

Question: With N#Cc1ccc2nc(-c3ccc(CN4CCC(n5c(=O)[nH]c6ccccc65)CC4)cc3)c(-c3ccccc3)nc2c1 as the compound, how does the inhibition read?
Answer: 27.1% (inactive)

Question: With CC(=O)OC(C)(C)/C=C/C(=O)C(C)(O)C1C(O)CC2(C)C3CC=C4C(CC(O)C(=O)C4(C)C)C3(C)C(=O)CC12C (stereo not drawn) as the compound, how does the inhibition read?
Answer: 59.7% (active)

Question: Which inhibition does the source give for CCCCn1c(NC(=O)c2ccc(Br)o2)c(C(=O)OCC)c2nc3ccccc3nc21 here?
Answer: 7.64% (inactive)

Question: Which inhibition does the source give for Cc1nn(Cc2ccccc2)c(C)c1C(=O)OCC(=O)Nc1ccccc1SCC#N here?
Answer: 2% (inactive)

Question: For Cc1ccc(-n2nc(C)cc2NC(=O)COc2cc(C)cc3oc(=O)c4c(c23)CCC4)cc1, which inhibition is on record?
Answer: -10.8% (inactive)

Question: Which inhibition does the source give for OC1(c2ccc(F)cc2)CC2CCC(C1)N2Cc1nnnn1C1CCCC1 (stereo not drawn) here?
Answer: -0.39% (inactive)

Question: For CCOC(=O)c1c(C)n(CC(O)CN2CCOCC2)c2cc(Br)c(OC)cc12 (stereo not drawn), which inhibition is on record?
Answer: -12.2% (inactive)

Question: With CC1=C(O)C(=O)C=C2C1=CC=C1C2(C)CCC2(C)C3CC(C)(C(=O)O)CCC3(C)CCC12C (stereo not drawn) as the compound, how does the inhibition read?
Answer: 89.5% (active)

Question: Which inhibition does the source give for CCN1CCN(c2cc(N3CCCC3)c([N+](=O)[O-])cc2F)CC1 here?
Answer: 15.6% (inactive)

Question: Which inhibition does the source give for NC(Cc1ccc(F)cc1)c1csc(Nc2ncccn2)n1 (stereo not drawn) here?
Answer: 49.8% (active)

Question: Which inhibition does the source give for CC[n+]1c(/C=C/C=C/c2ccc(N(C)C)cc2)sc2ccccc21 here?
Answer: 86.5% (active)

Question: For CC1=CC2OC3CC4OC(=O)C=CC=CC(=O)OCCC(C)C(O)C(=O)OCC2(CC1)C4(C)C31CO1 (stereo not drawn), which inhibition is on record?
Answer: 98.1% (active)

Question: Which inhibition does the source give for CCOC(=O)[C@]12Cc3ccc(C)cc3[C@H]1N(C1CCCCC1)C(=O)c1cc(OC)ccc12 here?
Answer: 91.8% (active)

Question: Which inhibition does the source give for Cc1cc(S(=O)(=O)NC(C)C)ccc1OCC(=O)N1CCN(Cc2ccc3c(c2)OCO3)CC1 here?
Answer: 19.5% (inactive)
